# In PubChem BioAssay (NCI):
# The panel holds about 79,000 compounds, 15% with a hit somewhere; the sample as a whole holds those more often. A number with no mark means an inactive call. Activity calls are given as the source filed them. Rule as the data show it: active = growth inhibition above about 70%; inactive = the rest.
# Tests used:
# [1] = NCI Yeast Anticancer Drug Screen. Data for the rad52 strain (AID 147);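 also: 0% = growth of vehicle-treated control cultures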; conditions: S. cerevisiae rad52 mutant growth inhibition, active compounds read high
# Procedure, shortened: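 DNA repair-defective yeast; compound exposure; growth scored against vehicle controls.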
# [2] = NCI Yeast Anticancer Drug Screen. Data for the wt1 strain (AID 149);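 also: 0% = growth of vehicle-treated wt1 cultures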; conditions: S. cerevisiae wt1 strain (SPY 50644) growth inhibition, active compounds read high
# Procedure, shortened: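 Growth inhibition read against vehicle controls after compound exposure of the wt1 yeast strain.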
# [3] = NCI Yeast Anticancer Drug Screen. Data for the mgt1 strain (AID 153); conditions: S. cerevisiae mgt1 mutant growth inhibition, active compounds read high
# Procedure, shortened: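 Growth inhibition relative to vehicle controls was scored for the mgt1 yeast strain after compound exposure.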
# [4] = NCI Yeast Anticancer Drug Screen. Data for the rad50 strain (AID 155);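 also: 0% = growth of vehicle-only cultures of the same strain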; conditions: S. cerevisiae rad50 strain growth inhibition, active compounds read high
# Procedure, shortened: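 Readout: growth inhibition relative to vehicle-treated cultures. Compound exposure was carried out in a genetically defined yeast strain deficient in DNA damage repair.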
# [5] = NCI Yeast Anticancer Drug Screen. Data for the mec2-1 strain (AID 157); conditions: S. cerevisiae mec2-1 strain, active compounds read high
# Procedure, shortened: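 Growth inhibition is read against vehicle-treated controls after compound exposure of the mec2-1 yeast strain, which is defective in DNA damage repair or cell cycle control.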
# [6] = NCI Yeast Anticancer Drug Screen. Data for the rad14 strain (AID 159);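 also: 0% = growth of vehicle-treated control cultures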; conditions: S. cerevisiae rad14 strain growth inhibition, active compounds read high
# Procedure, shortened: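 Growth inhibition vs vehicle controls; genetically altered yeast strain (DNA damage repair defect) treated with test compounds.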
# [7] = NCI Yeast Anticancer Drug Screen. Data for the sgs1 mgt1 strain (AID 161);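 also: 0% = growth of cultures given vehicle only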; conditions: S. cerevisiae sgs1 mgt1 strain, active compounds read high
# Procedure, shortened: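 This yeast growth screen uses a strain with defined DNA-repair lesions; compound-treated growth is compared with vehicle-treated growth.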
# [8] = NCI Yeast Anticancer Drug Screen. Data for the CLN2oe strain (AID 163);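 also: 0% = growth of vehicle-only control cultures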; conditions: S. cerevisiae CLN2oe strain, active compounds read high
# Procedure, shortened: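 Compound-treated yeast; growth vs vehicle ctrl = % inhibition. Genetically altered strain (cell-cycle control).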
# [9] = NCI Yeast Anticancer Drug Screen. Data for the cln2 rad14 strain (AID 165);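 also: 0% = growth equal to vehicle treated cultures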; conditions: S. cerevisiae cln2 rad14 strain, active compounds read high
# Procedure, shortened: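 Growth inhibition, relative to vehicle-treated controls, is the read-out. The test organism is a yeast strain with defined genetic alterations, cln2 rad14.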
# [10] = NCI Yeast Anticancer Drug Screen. Data for the bub3 strain (AID 167); conditions: S. cerevisiae bub3 mutant strain, active compounds read high
# Procedure, shortened: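 Readout: yeast growth inhibition, expressed relative to vehicle-only wells. The test organism is a mutant strain from a panel with lesions in DNA repair or checkpoint genes.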
# [11] = NCI Yeast Anticancer Drug Screen. Data for the wt2 strain (AID 169);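 also: 0% = growth of vehicle-treated yeast cultures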; conditions: S. cerevisiae wt2 strain growth inhibition, active compounds read high
# Procedure, shortened: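 Compound exposure of yeast; growth compared with vehicle controls; inhibition reported.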
# [12] = NCI Yeast Anticancer Drug Screen. Data for the mlh1 strain (AID 171);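 also: 0% = growth of vehicle-treated control cultures of the same strain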; conditions: S. cerevisiae mlh1 strain growth inhibition, active compounds read high
# Procedure, shortened: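 Compounds are applied to a genetically altered yeast strain, and its growth is compared with that of vehicle-treated cultures to give percent inhibition.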
# [13] = NCI Yeast Anticancer Drug Screen. Data for the sgs1 strain (AID 173);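 also: 0% = growth of vehicle-only control cultures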; conditions: S. cerevisiae sgs1 mutant, active compounds read high
# Procedure, shortened: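 Compounds applied to genetically altered yeast; growth compared with vehicle-treated cultures to give % inhibition.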
# [14] = NCI Yeast Anticancer Drug Screen. Data for the mlh1 rad18 strain (AID 175); conditions: S. cerevisiae mlh1 rad18 strain growth inhibition, active compounds read high
# Procedure, shortened: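 Cells of a genetically altered yeast strain, deficient in DNA damage repair, were treated with compound. Their growth was then compared with that of vehicle-treated cultures to give inhibition.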
# [15] = NCI Yeast Anticancer Drug Screen. Data for the rad18 strain (AID 177); conditions: S. cerevisiae rad18 mutant growth inhibition, active compounds read high
# Procedure, shortened: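 Compounds are applied to a repair-deficient yeast strain, and growth is compared with that of vehicle-treated cultures to give percent inhibition.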
# [16] = at 5.0 µM (retest, dose inferred, filed as 0.5)
# [17] = at 50.0 µM (retest, dose inferred, filed as 5.0)
compound,measurement,setting,value
c1ccc2c(c1)c1ncccc1c1nccnc21,growth inhibition,[1]; at 1.2 µM,2%
same,growth inhibition,[1]; at 3.7 µM,8%
same,growth inhibition,[1]; at 11.0 µM,26%
same,growth inhibition,[1]; at 33.0 µM,48%
same,growth inhibition,[1]; at 100.0 µM,72% (active)
same,growth inhibition,[2]; at 1.2 µM,-2%
same,growth inhibition,[2]; at 3.7 µM,4%
same,growth inhibition,[2]; at 11.0 µM,11%
same,growth inhibition,[2]; at 33.0 µM,12%
same,growth inhibition,[2]; at 100.0 µM,19%
same,growth inhibition,[3]; at 1.2 µM,-2%
same,growth inhibition,[3]; at 3.7 µM,0%
same,growth inhibition,[3]; at 11.0 µM,-2%
same,growth inhibition,[3]; at 33.0 µM,-2%
same,growth inhibition,[3]; at 100.0 µM,-2%
same,growth inhibition,[4]; at 1.2 µM,-4%
same,growth inhibition,[4]; at 3.7 µM,9%
same,growth inhibition,[4]; [16],-46%
same,growth inhibition,[4]; at 11.0 µM,34%
same,growth inhibition,[4]; at 33.0 µM,55%
same,growth inhibition,[4]; [17],53%
same,growth inhibition,[4]; at 50.0 µM,76.8% (active)
same,growth inhibition,[4]; at 100.0 µM,71% (active)
same,growth inhibition,[5]; at 1.2 µM,1%
same,growth inhibition,[5]; at 3.7 µM,0%
same,growth inhibition,[5]; [16],-47%
same,growth inhibition,[5]; at 11.0 µM,0%
same,growth inhibition,[5]; at 33.0 µM,2%
same,growth inhibition,[5]; [17],-53%
same,growth inhibition,[5]; at 50.0 µM,14.7%
same,growth inhibition,[5]; at 100.0 µM,4%
same,growth inhibition,[6]; at 1.2 µM,3%
same,growth inhibition,[6]; at 3.7 µM,3%
same,growth inhibition,[6]; at 11.0 µM,23%
same,growth inhibition,[6]; at 33.0 µM,16%
same,growth inhibition,[6]; at 100.0 µM,11%
same,growth inhibition,[7]; [16],-60%
same,growth inhibition,[7]; [17],-53%
same,growth inhibition,[7]; at 50.0 µM,0%
same,growth inhibition,[8]; at 1.2 µM,0%
same,growth inhibition,[8]; at 3.7 µM,-5%
same,growth inhibition,[8]; at 11.0 µM,-10%
same,growth inhibition,[8]; at 33.0 µM,-8%
same,growth inhibition,[8]; at 100.0 µM,-7%
same,growth inhibition,[9]; [16],-60%
same,growth inhibition,[9]; [17],-59%
same,growth inhibition,[9]; at 50.0 µM,-40.5%
same,growth inhibition,[10]; at 1.2 µM,4%
same,growth inhibition,[10]; at 3.7 µM,-2%
same,growth inhibition,[10]; [16],-58%
same,growth inhibition,[10]; at 11.0 µM,-1%
same,growth inhibition,[10]; at 33.0 µM,-5%
same,growth inhibition,[10]; [17],-60%
same,growth inhibition,[10]; at 50.0 µM,-0.35%
same,growth inhibition,[10]; at 100.0 µM,-7%
same,growth inhibition,[11]; at 1.2 µM,9%
same,growth inhibition,[11]; at 3.7 µM,14%
same,growth inhibition,[11]; at 11.0 µM,16%
same,growth inhibition,[11]; at 33.0 µM,19%
same,growth inhibition,[11]; at 100.0 µM,22%
same,growth inhibition,[12]; at 1.2 µM,-10%
same,growth inhibition,[12]; at 3.7 µM,-4%
same,growth inhibition,[12]; at 11.0 µM,-2%
same,growth inhibition,[12]; at 33.0 µM,2%
same,growth inhibition,[12]; at 100.0 µM,17%
same,growth inhibition,[13]; at 1.2 µM,-12%
same,growth inhibition,[13]; at 3.7 µM,-14%
same,growth inhibition,[13]; at 11.0 µM,-2%
same,growth inhibition,[13]; at 33.0 µM,3%
same,growth inhibition,[13]; at 100.0 µM,21%
same,growth inhibition,[14]; [16],-97%
same,growth inhibition,[14]; [17],-73%
same,growth inhibition,[14]; at 50.0 µM,33.9%
Brc1ccc(-c2cc3c(cc2C2SCCS2)OCO3)cc1,growth inhibition,[1]; at 1.2 µM,-21%
same,growth inhibition,[1]; at 3.7 µM,-21%
same,growth inhibition,[1]; at 11.0 µM,-16%
same,growth inhibition,[1]; at 33.0 µM,8%
same,growth inhibition,[1]; at 100.0 µM,27%
same,growth inhibition,[2]; at 1.2 µM,-24%
same,growth inhibition,[2]; at 3.7 µM,-17%
same,growth inhibition,[2]; at 11.0 µM,-26%
same,growth inhibition,[2]; at 33.0 µM,-14%
same,growth inhibition,[2]; at 100.0 µM,-7%
same,growth inhibition,[3]; at 1.2 µM,-52%
same,growth inhibition,[3]; at 3.7 µM,-45%
same,growth inhibition,[3]; at 11.0 µM,-36%
same,growth inhibition,[3]; at 33.0 µM,-6%
same,growth inhibition,[3]; at 100.0 µM,50%
same,growth inhibition,[4]; at 1.2 µM,-23%
same,growth inhibition,[4]; at 3.7 µM,-13%
same,growth inhibition,[4]; [16],-19%
same,growth inhibition,[4]; at 11.0 µM,-13%
same,growth inhibition,[4]; at 33.0 µM,14%
same,growth inhibition,[4]; [17],48%
same,growth inhibition,[4]; at 50.0 µM,63.8%
same,growth inhibition,[4]; at 100.0 µM,30%
same,growth inhibition,[5]; at 1.2 µM,-29%
same,growth inhibition,[5]; at 3.7 µM,-29%
same,growth inhibition,[5]; [16],-57%
same,growth inhibition,[5]; at 11.0 µM,-31%
same,growth inhibition,[5]; at 33.0 µM,-27%
same,growth inhibition,[5]; [17],11%
same,growth inhibition,[5]; at 50.0 µM,22.2%
same,growth inhibition,[5]; at 100.0 µM,-15%
same,growth inhibition,[6]; at 1.2 µM,-35%
same,growth inhibition,[6]; at 3.7 µM,-24%
same,growth inhibition,[6]; at 11.0 µM,-30%
same,growth inhibition,[6]; at 33.0 µM,-7%
same,growth inhibition,[6]; at 100.0 µM,25%
same,growth inhibition,[7]; [16],-18%
same,growth inhibition,[7]; [17],70% (active)
same,growth inhibition,[7]; at 50.0 µM,66.6%
same,growth inhibition,[8]; at 1.2 µM,-18%
same,growth inhibition,[8]; at 3.7 µM,-25%
same,growth inhibition,[8]; at 11.0 µM,-28%
same,growth inhibition,[8]; at 33.0 µM,-10%
same,growth inhibition,[8]; at 100.0 µM,13%
same,growth inhibition,[9]; [16],9%
same,growth inhibition,[9]; [17],32%
same,growth inhibition,[9]; at 50.0 µM,21.1%
same,growth inhibition,[10]; at 1.2 µM,-16%
same,growth inhibition,[10]; at 3.7 µM,-8%
same,growth inhibition,[10]; [16],5%
same,growth inhibition,[10]; at 11.0 µM,-15%
same,growth inhibition,[10]; at 33.0 µM,2%
same,growth inhibition,[10]; [17],74% (active)
same,growth inhibition,[10]; at 50.0 µM,44.9%
same,growth inhibition,[10]; at 100.0 µM,22%
same,growth inhibition,[11]; at 1.2 µM,-1%
same,growth inhibition,[11]; at 3.7 µM,-11%
same,growth inhibition,[11]; at 11.0 µM,-15%
same,growth inhibition,[11]; at 33.0 µM,13%
same,growth inhibition,[11]; at 100.0 µM,43%
same,growth inhibition,[12]; at 1.2 µM,-24%
same,growth inhibition,[12]; at 3.7 µM,-23%
same,growth inhibition,[12]; at 11.0 µM,-28%
same,growth inhibition,[12]; at 33.0 µM,18%
same,growth inhibition,[12]; at 100.0 µM,63%
same,growth inhibition,[13]; at 1.2 µM,3%
same,growth inhibition,[13]; at 3.7 µM,9%
same,growth inhibition,[13]; at 11.0 µM,5%
same,growth inhibition,[13]; at 33.0 µM,52%
same,growth inhibition,[13]; at 100.0 µM,76% (active)
same,growth inhibition,[14]; [16],-8%
same,growth inhibition,[14]; [17],76% (active)
same,growth inhibition,[14]; at 50.0 µM,33.5%
same,growth inhibition,[15]; at 1.2 µM,-23%
same,growth inhibition,[15]; at 3.7 µM,-27%
same,growth inhibition,[15]; at 11.0 µM,-29%
same,growth inhibition,[15]; at 33.0 µM,20%
same,growth inhibition,[15]; at 100.0 µM,56%
